13 compounds from PubChem BioAssay (Tox21) can be followed below.

Several values for one entry are separate records, joined by “and”; a condition that tells them apart may be missing. Equal values may be shown once. Records with an inconclusive call do not appear. A structure can be active in one record and inactive in another. Activity calls are given as the source filed them. Unless noted, calls follow the shape of the dose curve; as a rule, active = well fitted curve in the direction sought with a large enough effect in the repeat runs; inconclusive = weak or mixed curves; inactive = no such curve, though single readings can be large; an effect the other way counts as inactive or inconclusive.

A short description of experiment [1]: qHTS assay for small molecules that induce genotoxicity in human embryonic kidney cells expressing luciferase-tagged ATAD5 (AID 651632). Also: nearly all actives have a fitted effect of over 15% in size. Also: potency is read from the fitted curve at half-maximal effect. In a few lines:
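Quantitative HTS in HEK293T expressing luciferase-tagged ATAD5, whose levels rise upon DNA damage. Exposure ran 16 hr at 37C and 5% CO2, with luminescence read 30 min after Amplite addition at room temperature.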
For orientation: In qHTS, concentration-response curves come from the screen itself.

The nature of experiment [2]: qHTS assay for small molecule agonists of the p53 signaling pathway - cell viability (AID 651633; calls by dose curve; also: nearly all actives have a fitted effect of over 30% in size; also: potency is read from the fitted curve at half-maximal effect). The method in brief:
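p53RE-bla cells, seeded at 4,000 per well and rested 5 h at 37 C/5% CO2, received compounds in DMSO for 16 h at 37 C. CellTiter-Glo was then added, and luminescence was read after 30 min at room temperature to gauge cytotoxicity.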

Experiment [3] in a line: qHTS assay for small molecules that induce genotoxicity in human embryonic kidney cells expressing luciferase-tagged ATAD5 - cell viability (AID 651634; calls by dose curve; also: nearly all actives have a fitted effect of over 25% in size). The method in brief:
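After 15.5 hr incubation with compound at 37C, 5% CO2, HEK293T ATAD5-luciferase cells received CellTiter-Fluor reagent; fluorescence intensity was quantified following 30 min at 37C.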

A short description of experiment [4]: qHTS assay for small molecule disruptors of the mitochondrial membrane potential - cell viability (AID 720634; calls by dose curve; also: nearly all actives have a fitted effect of over 20% in size; also: potency is read from the fitted curve at half-maximal effect). In a few lines:
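ATP-based luminescent viability readout (CellTiter-Glo, 30 min, room temperature) in HepG2 cells multiplexed with the m-MPI membrane potential dye; compound exposure lasted 1 hr at 37 C.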

Experiment [5] is described as follows: qHTS assay for small molecule disruptors of the mitochondrial membrane potential (AID 720635). Also: potency is read from the fitted curve at half-maximal effect. In a few lines: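 HepG2 cells (2,000/well) attached overnight at 37C, then took compound for 1 hr at 37C, 5% CO2. Mito-MPS dye was added for 30 min; fluorescence was read at 490/535 nm (monomers) and 540/590 nm (aggregates).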
Experiment [6] in a line: qHTS assay to test for compound auto fluorescence at 590 nm (red) in HepG2 cells (AID 720674). In a few lines: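 Intrinsic compound fluorescence in the red window (Ex/Em 540/590 nm) is measured in attached HepG2 cells exposed for 1 hr, DMSO vehicle as baseline, benchmarked to Rose Bengal sodium.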
The nature of experiment [7]: qHTS assay to test for compound auto fluorescence at 535 nm (green) in HepG2 cells (AID 720675).
Experiment [8] in a line: qHTS assay to test for compound auto fluorescence at 590 nm (red) in HEK293 cells (AID 720679). In a few lines:
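Intensity at 540nm excitation and 590nm emission is reported as Rose Bengal sodium-equivalent autofluorescence. Measurements followed overnight exposure (37C, 5% CO2) of HEK293 cells, 2,000 per well, to 23 nL compound.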

Experiment [9] is described as follows: qHTS assay to test for compound auto fluorescence at 460 nm (blue) in HEK293 cells (AID 720678). In a few lines: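 HEK293, 2,000 cells/well, 10% dialyzed FBS; attach 4-5 hr 37C; pin compound or DMSO; o/n 37C/5% CO2; fluorescence 405/460 nm; triamterene-equivalent units.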

Regarding `CNC(=O)CSP(=S)(OC)OC`, the Potency result in experiment [1], in experiment [2], in [3], in experiment [4] and in experiment [5] was “inactive” throughout. In addition, the compound was called inactive in experiment [6], in [7] and in [8].
For the compound `CCCCCCCCCC(CC)c1ccc(S(=O)(=O)O)cc1` (configuration not stated), the Potency result in [1] is “inactive”. The Potency entry in experiment [4] is “inactive and 68.6 µM (active)”; in experiment [5] it was 61.1 µM (active). For the same compound, the outcome in [6] and in experiment [7] was inactive.
For the compound `Clc1ccccc1-c1nnc(-c2ccccc2Cl)nn1`, in [1], the Potency is 30.4 µM (active). In addition, the Potency entry in [3] and in experiment [9] was “inactive” in each case. For the same compound, the call in [6], in experiment [7] and in [8] was inactive.
As for `CC1CC(=O)O1` (configuration not stated), the Potency entry in [2], in experiment [3], in experiment [4] and in experiment [5] was “inactive” each time. Also, the call in experiment [6] and in [7] was inactive.
Take `O=S(=O)(O)C(F)(F)C(F)(F)C(F)(F)C(F)(F)C(F)(F)C(F)(F)C(F)(F)C(F)(F)F`: the Potency entry in [1] and in experiment [3] was “inactive” each time. Also, in [2], the Potency entry was “inactive and 48.6 µM (active)”. The outcome in experiment [6], in experiment [7] and in experiment [8] was inactive.
For the compound `O=[N+]([O-])/N=C1\NCCN1Cc1ccc(Cl)nc1`, the Potency result in [1], in experiment [2], in experiment [3], in experiment [4], in experiment [5] and in experiment [9] was “inactive” each time. The compound was called inactive in experiment [6] and in [7].
In the case of `C[N+](C)(C)CC(=O)O`, the Potency entry in experiment [1], in experiment [2], in experiment [3] and in experiment [4] was “inactive” throughout. The outcome in [6], in experiment [7] and in experiment [8] was inactive.
As to `CSc1nc(NC(C)C)nc(NC(C)C)n1`, the Potency result in experiment [1], in experiment [2], in [3], in experiment [4] and in experiment [9] was “inactive” in each case. Also, the outcome in [6] and in experiment [7] was inactive.
Take `Cc1cc(Cl)ccc1N=CN(C)C`: the Potency entry in experiment [1], in experiment [2], in [3], in [4] and in experiment [5] was “inactive” each time. Further, the compound was classed as inactive in experiment [6], in experiment [7] and in [8].
Turning to `CC(C)=CC1C(C(=O)OCN2C(=O)C3=C(CCCC3)C2=O)C1(C)C` (configuration not stated), the Potency result in experiment [1], in experiment [2], in [3] and in experiment [9] was “inactive” each time. In addition, the Potency in experiment [5] is 29.8 µM (active) and 54.5 µM (active). In addition, the result in [6], in experiment [7] and in experiment [8] was inactive.
Consider `NN=C(N)N`, for which the Potency result in experiment [1], in experiment [2], in experiment [3], in experiment [4] and in experiment [5] was “inactive” throughout. Moreover, the result in [6], in [7] and in [8] was inactive.
`CN(C)c1nc(=O)n(C2CCCCC2)c(=O)n1C`: the Potency entry in experiment [1], in experiment [2], in [3], in experiment [4], in experiment [5] and in experiment [9] was “inactive” throughout. The compound was classed as inactive in experiment [6] and in experiment [7].
For `Oc1ccc(Cl)cc1Cc1ccccc1`, the Potency result in experiment [1] was “inactive”. The Potency is 55.1 µM (active) in [2]; 13.3 µM (active) and 21.7 µM (active) and 15.4 µM (active) in [4]; 5.96 µM (active) and 2.43 µM (active) and 1.55 µM (active) in experiment [5]. The compound was classed as inactive in experiment [6], in [7] and in experiment [8].
